This note sets out measurements from PubChem BioAssay (EPA / NIEHS).

The nature of assay [1]: ATG_TCF_b_cat_CIS: Attagene CIS-FACTORIAL HepG2 Assay for human T-Cell-Factor with beta-catenin (TCF/b-cat) (AID 2282965). Conditions: HepG2 TCF/beta-catenin cis-reporter transcription, actives raise or lower the signal. Put shortly: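 Cells of the HepG2 line carry transiently transfected reporter units whose promoters respond to endogenous factors. Twenty-four hours post-dosing, reporter mRNA induction is measured by fluorescent RT-PCR and capillary electrophoresis, with DMSO as baseline.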

Assay [2] is described as follows: ATG_TAL_CIS: Attagene CIS-FACTORIAL HepG2 Assay for human TAL Basal Promoter (AID 2282966).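 Further: background control endpoint measuring basal TAL promoter reporter mRNA not a specific factor.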 Conditions: HepG2 Attagene cis-factorial TAL promoter reporter; actives raise or lower the signal. The procedure, abridged: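 Steps: transfect HepG2 with multiple reporter transcription units; dose 24 h; isolate RNA, reverse-transcribe, PCR-amplify, label with 6-FAM, digest with HpaI; resolve by capillary electrophoresis. Bidirectional fitting against DMSO baseline.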

Assay [3] in a line: ATG_TGFb_CIS: Attagene CIS-FACTORIAL HepG2 Assay for human Transforming Growth Factor (TGF) (AID 2282967). Conditions: HepG2 Attagene CIS TGFb reporter, mRNA transcription; actives raise or lower the signal. The procedure, abridged:
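Multiplexed cis-reporter HepG2 system, 24 h treatment; mRNA induction read by fluorescence after RT-PCR and CE; DMSO negative control, bidirectional curve fitting.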

Assay [4] can be described thus: ATG_VDRE_CIS: Attagene CIS-FACTORIAL HepG2 Assay for human Vitamin D Receptor Element (VDRE) (AID 2282968). Conditions: HepG2 VDRE cis-reporter transcription, actives raise or lower the signal. Put shortly: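 Cell-based multiplexed reporter format in human liver HepG2 cells, 24 h post-dose. Fluorescence from capillary electrophoresis of reporter cDNA gives the signal, with DMSO as negative control and baseline.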

For assay [5], the target named is Nuclear receptor subfamily 1 group I member 3 (Homo sapiens) (UniProt Q14994). Briefly: ATG_CAR_TRANS: Attagene TRANS-FACTORIAL HepG2 Assay for human Constitutive Androstane Receptor (CAR) (AID 2282969; active means hit-call score of the fitted dose curve at least 0.9, where 1 is the maximum;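 further: activators raise reporter mRNA above DMSO so AC50 marks induction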). Conditions: HepG2 Attagene TRANS-FACTORIAL CAR reporter. The procedure, abridged: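 HepG2 cells transiently transfected with GAL4-UAS reporter units; TRANS format reads activity of exogenous chimeric NR-Gal4 protein. After 24 h dosing, reporter mRNA quantified by RT-PCR, 6-FAM labelling and capillary electrophoresis; gain of signal fitted against DMSO.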

In assay [6] the target is Estrogen receptor (Homo sapiens) (UniProt P03372). Briefly: ATG_ERa_TRANS: Attagene TRANS-FACTORIAL HepG2 Assay for human Estrogen Receptor alpha (ERa) (AID 2282970; active means hit-call score of the fitted dose curve at least 0.9, where 1 is the maximum). Conditions: HepG2 Attagene TRANS ERa GAL4 reporter, mRNA. Put shortly: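 Multiplexed cell-based reporter format in HepG2: chimeric ERa-Gal4 protein drives GAL4-UAS reporter transcription. Fluorescent reporter mRNA quantified by capillary electrophoresis 24 hours after dosing; endpoint fitted as signal gain against DMSO.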

In assay [7] the target is Steroid hormone receptor ERR1 (Homo sapiens) (UniProt P11474). Put plainly: ATG_ERRa_TRANS: Attagene TRANS-FACTORIAL HepG2 Assay for human Estrogen-Related Receptor alpha (ERRa) (AID 2282971; active means hit-call score of the fitted dose curve at least 0.9, where 1 is the maximum). The settings on record: HepG2 Attagene TRANS reporter, ERRa transactivation. The procedure, abridged:
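Signal gain relative to DMSO for an ERRa-Gal4 chimeric receptor, read as reporter mRNA by RT-PCR/capillary electrophoresis. Human HepG2 liver cells, transient multiplex reporter transfection, 24 h chemical exposure.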

The target of assay [8] is X-box-binding protein 1 (Homo sapiens) (UniProt P17861). Briefly: ATG_Xbp1_CIS: Attagene CIS-FACTORIAL HepG2 Assay for human X-box Binding Protein 1 (XBP1) (AID 2282972). The settings on record: HepG2 XBP1 cis-element reporter, Attagene multiplex; actives raise or lower the signal. Put shortly:
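After a 24-hour chemical exposure of HepG2 cells carrying cis-regulated reporters, reporter mRNA levels are assessed. Quantification uses RT-PCR, 6-FAM labelling and capillary electrophoresis. Gain- or loss-of-signal is fitted against DMSO.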

The nature of assay [9]: ATG_M_19_TRANS: Attagene TRANS-FACTORIAL HepG2 Assay for M19 Transcription Factor (Internal Marker) (AID 2282974; active means hit-call score of the fitted dose curve at least 0.9, where 1 is the maximum). The settings on record: HepG2 Attagene TRANS-FACTORIAL M19 internal marker reporter. The procedure, abridged:
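Cells: human HepG2, transiently transfected with multiplexed reporter transcription units. Exposure: 24 h. Detection: RT-PCR of reporter mRNA with capillary electrophoresis. Analysis: gain-of-signal vs DMSO.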

Assay [10] is described as follows: ATG_GAL4_TRANS: Attagene TRANS-FACTORIAL HepG2 Assay for GAL4 (Internal Marker) (AID 2282976; active means hit-call score of the fitted dose curve at least 0.9, where 1 is the maximum). Conditions: HepG2 Attagene TRANS GAL4 internal marker reporter. The procedure, abridged: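 Liver HepG2 line bearing multiplexed GAL4-UAS reporter constructs; 24 h chemical treatment. Transcripts were quantified as fluorescent fragments on capillary electrophoresis after RT-PCR and HpaI cut, with activity fitted upward from DMSO.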

“And” between values parts separate entries of the source, which are not always exact repeats. Equal entries are not always repeated. Records with an inconclusive call do not appear. A structure can be active in one record and inactive in another. The source made the active and inactive calls. How the source made its calls, unless noted: active means hit-call score of the fitted dose curve at least 0.9, where 1 is the maximum; inactive means score below 0.9.

Chain of Steroid hormone receptor ERR1 (Homo sapiens) (P11474 whole entry, looked up, the tested form may be a part): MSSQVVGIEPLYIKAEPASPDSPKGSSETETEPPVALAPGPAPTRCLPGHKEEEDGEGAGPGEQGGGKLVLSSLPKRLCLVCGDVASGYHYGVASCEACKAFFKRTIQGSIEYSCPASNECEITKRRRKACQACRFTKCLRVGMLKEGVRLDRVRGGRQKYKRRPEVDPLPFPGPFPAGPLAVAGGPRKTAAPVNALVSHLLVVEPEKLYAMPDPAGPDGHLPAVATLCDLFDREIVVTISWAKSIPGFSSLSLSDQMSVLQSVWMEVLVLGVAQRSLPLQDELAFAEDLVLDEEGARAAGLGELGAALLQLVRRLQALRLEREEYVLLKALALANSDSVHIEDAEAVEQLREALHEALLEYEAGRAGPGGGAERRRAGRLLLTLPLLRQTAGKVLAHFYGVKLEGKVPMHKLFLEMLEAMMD
Chain of Estrogen receptor (Homo sapiens) (P03372 whole entry, looked up, the tested form may be a part): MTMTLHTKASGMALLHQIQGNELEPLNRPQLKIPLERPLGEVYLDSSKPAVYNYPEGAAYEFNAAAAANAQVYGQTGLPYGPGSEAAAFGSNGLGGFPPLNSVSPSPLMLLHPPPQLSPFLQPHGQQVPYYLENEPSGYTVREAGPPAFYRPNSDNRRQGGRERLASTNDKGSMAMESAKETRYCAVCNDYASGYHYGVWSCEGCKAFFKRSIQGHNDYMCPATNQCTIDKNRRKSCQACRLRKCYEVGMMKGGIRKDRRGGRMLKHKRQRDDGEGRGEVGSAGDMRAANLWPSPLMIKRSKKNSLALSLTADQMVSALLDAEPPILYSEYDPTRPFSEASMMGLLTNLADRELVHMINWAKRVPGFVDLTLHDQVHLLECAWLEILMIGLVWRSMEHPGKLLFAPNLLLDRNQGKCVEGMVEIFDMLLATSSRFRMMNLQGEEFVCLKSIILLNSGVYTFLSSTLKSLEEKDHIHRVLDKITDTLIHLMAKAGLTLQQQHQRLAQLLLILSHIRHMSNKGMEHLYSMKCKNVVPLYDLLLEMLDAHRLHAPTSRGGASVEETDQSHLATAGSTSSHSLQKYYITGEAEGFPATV
Chain of X-box-binding protein 1 (Homo sapiens) (P17861 whole entry, looked up): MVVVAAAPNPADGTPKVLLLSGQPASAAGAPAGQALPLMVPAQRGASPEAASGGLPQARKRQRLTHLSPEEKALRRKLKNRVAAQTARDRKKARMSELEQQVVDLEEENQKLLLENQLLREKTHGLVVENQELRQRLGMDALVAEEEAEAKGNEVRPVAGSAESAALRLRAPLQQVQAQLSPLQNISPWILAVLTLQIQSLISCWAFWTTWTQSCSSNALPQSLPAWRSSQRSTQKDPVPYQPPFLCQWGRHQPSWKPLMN
Chain of Nuclear receptor subfamily 1 group I member 3 (Homo sapiens) (Q14994 whole entry, looked up, the tested form may be a part): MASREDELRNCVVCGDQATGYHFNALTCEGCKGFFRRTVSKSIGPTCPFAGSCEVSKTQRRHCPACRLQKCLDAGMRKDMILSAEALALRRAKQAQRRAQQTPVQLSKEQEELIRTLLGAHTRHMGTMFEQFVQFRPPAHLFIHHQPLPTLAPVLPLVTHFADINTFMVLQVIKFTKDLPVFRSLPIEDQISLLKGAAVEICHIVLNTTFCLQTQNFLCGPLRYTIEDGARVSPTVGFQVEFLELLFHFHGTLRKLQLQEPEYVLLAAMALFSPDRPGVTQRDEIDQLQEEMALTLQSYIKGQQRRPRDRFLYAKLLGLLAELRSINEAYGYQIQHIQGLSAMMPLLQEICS

What is called AC50 is the midpoint of the concentration-response curve, whichever way the signal moves. Take `CCOC(=O)NCCOc1ccc(Oc2ccccc2)cc1`: the compound was classed as inactive in [1], in [2], in assay [3], in [5], in assay [7] and in assay [8]. In assay [9], the compound was classed as inactive. Moreover, the AC50 in assay [4] was 27.4 µM (active); in [6] it was 13.8 µM (active).

As for `O=C(c1ccc(O)cc1O)c1ccc(O)cc1O`, the AC50 was 53.5 µM (active) in assay [1] and 827 nM (active) [middle of 4 runs] in [6]. Also, the outcome in assay [1], in [2], in assay [3], in assay [4], in assay [5] and in [8] was inactive. For the same compound, the result in assay [9] was inactive.

Regarding `N#CSCSc1nc2ccccc2s1`, the figures for the AC50 in assay [1], in assay [3] and in assay [8] were 1.99 µM (active), 1.52 µM (active) and 14.3 µM (active), respectively. For the same compound, the call in assay [1], in assay [2], in assay [3], in [4], in assay [5] and in assay [6] was inactive. Besides, the result in [8] was inactive.

Consider `c1ccc(Nc2ccccc2)cc1`, for which the result in [1], in assay [2], in assay [3], in assay [4], in assay [5] and in [7] was inactive. Further, the call in assay [8] was inactive. Also, the AC50 in [4] was 100 µM (active).

As for `CC(=O)[C@H]1CC[C@H]2[C@@H]3CCC4=CC(=O)CC[C@]4(C)[C@H]3CC[C@]12C`, the call in assay [1], in assay [2], in [3], in assay [7], in assay [8] and in [9] was inactive. Besides, in assay [10], the compound was called inactive. Besides, the concentration at half-maximal activity (AC50) in assay [2] is 177 µM (active); in assay [4], 26.5 µM (active) [middle of 4 runs]; in assay [10], 158 µM (active).

Turning to `CCC(C)OC(=O)N1CCCCC1CCO` (configuration not stated), the outcome in [1], in assay [2], in assay [3], in assay [4], in assay [5] and in [8] was inactive. Moreover, the call in [9] was inactive. For the same compound, the AC50 in assay [4] is 46.5 µM (active).

Take `COC(=O)c1ccc(CNS(C)(=O)=O)cc1S(=O)(=O)NC(=O)Nc1nc(OC)cc(OC)n1`: the compound was classed as inactive in assay [1], in assay [2], in assay [3], in assay [4], in assay [5] and in assay [6]. Further, the result in assay [8] was inactive.

In the case of `CCC(O)=C1C(=O)CC(C(=O)O)CC1=O` (configuration not stated), the compound was called inactive in assay [1], in assay [2], in assay [3], in assay [4], in assay [5] and in assay [6]. For the same compound, the result in assay [7], in assay [8] and in assay [9] was inactive.

Consider `CCOC(=O)c1ccc(O)cc1`, for which the compound was classed as inactive in [1], in [2], in assay [3], in assay [4], in assay [5] and in assay [8]. Also, the compound was classed as inactive in assay [9] and in assay [10]. In addition, the AC50 in [4] was 42.8 µM (active); in assay [8], 100 µM (active).

For the compound `CC(C)(c1ccc(O)cc1)c1ccc(O)cc1`, the outcome in assay [1], in assay [2], in [3], in assay [5], in assay [7] and in assay [8] was inactive. In addition, the result in [9] and in [10] was inactive. Moreover, the AC50 in assay [2] is 162 µM (active); in [3] it was 43.6 µM (active).

`CCN(Cc1c(F)cccc1Cl)c1c([N+](=O)[O-])cc(C(F)(F)F)cc1[N+](=O)[O-]`: the call in [1], in assay [2], in [3], in assay [5], in assay [7] and in assay [8] was inactive. Further, the call in [9] and in assay [10] was inactive. The AC50 in assay [4] is 1.87 µM (active); in [6], 3.08 µM (active).

`CC(=O)S[C@@H]1CC2=CC(=O)CC[C@]2(C)[C@H]2CC[C@@]3(C)[C@@H](CC[C@@]34CCC(=O)O4)[C@H]12`: the AC50 in assay [1] is 39.1 µM (active); in assay [4], 25 µM (active) [middle of 4 runs]; in assay [8] it was 38.7 µM (active) and 21.9 µM (active) and 4.9 µM (active). For the same compound, the result in [1], in [2], in assay [3], in assay [4], in assay [5] and in assay [6] was inactive. For the same compound, the compound was called inactive in assay [8], in assay [9] and in assay [10].

For `CCCCC(CC)CN1C(=O)C2C3C=CC(C3)C2C1=O` (configuration not stated), the result in assay [1], in [2], in assay [3], in assay [5], in assay [7] and in assay [8] was inactive. The compound was called inactive in [9] and in assay [10]. Besides, the AC50 in assay [4] is 23.8 µM (active); in assay [6] it was 50 µM (active).
